High-throughput results (PubChem)
Cruzain inh noDet: blocks cruzain activity in detergent-free assay; purified cruzain, Z-FR-AMC fluorescence, no detergent; Potency, µM, hits mostly inhibitors; AID 1476; P25779; 2.3% of 200,000 active; further: nearly all actives have a fitted effect of over 40% in size
Target sequence (P25779 123-467 limits assumed): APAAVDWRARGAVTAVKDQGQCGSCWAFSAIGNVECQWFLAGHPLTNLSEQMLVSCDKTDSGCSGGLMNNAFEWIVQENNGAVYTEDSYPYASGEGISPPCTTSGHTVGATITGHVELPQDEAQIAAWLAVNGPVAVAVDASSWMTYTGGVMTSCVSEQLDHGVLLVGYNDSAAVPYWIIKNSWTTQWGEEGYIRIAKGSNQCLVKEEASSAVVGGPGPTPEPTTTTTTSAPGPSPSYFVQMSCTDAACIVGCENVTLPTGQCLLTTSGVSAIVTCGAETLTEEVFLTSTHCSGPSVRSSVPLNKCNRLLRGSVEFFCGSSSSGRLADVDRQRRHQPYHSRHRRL
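Purified cruzain at 1.5 nM, pre-incubated 15 min with compound at room temperature in 100 mM sodium acetate pH 5.5, 5 mM DTT, 0.00005% Triton X-100. Reaction started with 2 uM Z-FR-AMC; AMC fluorescence increase over 60 s gives rate.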
Cruzain inh Det: cruzain (T. cruzi) inhibition with detergent. purified cruzain, Z-FR-AMC fluorescence, 0.01% Triton. AID 1478. 0.43% of 200,000 active. Potency, µM, most hits filed as inhibitors; further: nearly all actives have a fitted effect of over 40% in size
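Cruzain (1.5 nM) preincubated 15 min at RT with compound in 100 mM sodium acetate pH 5.5, 5 mM DTT, 0.01% Triton X-100. Reaction started with 2 uM Z-FR-AMC; AMC fluorescence (ex 360/em 450 nm) change over 60 s gave rate.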
A number is an active result; ! = not active in a repeat. Shown are actives, neighbours in structure and some others; about 2.6% of the full set was active somewhere. The call rests on the fitted dose curve; in most records, active means well fitted curve in the direction sought with a large enough effect; inconclusive means small, poorly fitted or top-dose-only effect, or another doubt; inactive means no such curve, though single readings can be large; an effect the other way counts as inactive or inconclusive.

How did Cc1cccc(-c2nc(CSc3nncn4c3cc3oc(C)cc34)c(C)o2)c1 do in these assays?
Cruzain inh noDet: inactive; Cruzain inh Det: inactive

Results for COC(=O)NC(c1ccccc1)c1c[nH]c2ccccc12 (stereo not drawn) ?
Cruzain inh noDet: inactive; Cruzain inh Det: inactive

Results for CC(/C=N\Nc1nnc2c(n1)[nH]c1c(C)cccc12)=C\c1ccco1 ?
Cruzain inh noDet: 4µM; Cruzain inh Det: inactive

Results for CCCCOc1ccc(C(=O)NCC(=O)OC2CCOC2=O)cc1 (stereo not drawn) ?
Cruzain inh noDet: inconclusive; Cruzain inh Det: 20µM

How did COC(=O)c1ccccc1NC(=O)c1c(NC(=O)c2ccco2)sc2c1CCC(C(C)(C)C)C2 (stereo not drawn) do in these assays?
Cruzain inh noDet: inconclusive; Cruzain inh Det: inactive

Results for CC[C@@H]1Cn2c(c3nc(-c4cc(Cl)cc(Cl)c4Cl)nc-3n(C)c2=O)N1 ?
Cruzain inh noDet: inactive; Cruzain inh Det: inactive

What do the screens show for `CCC(CC)C1=NN2C(=N)/C(=C\c3cc(C)n(-c4cccc(C)c4)c3C)C(=O)N=C2S1`?
Cruzain inh noDet: 25.1µM; Cruzain inh Det: inactive

How did CC#C[C@@]1(O)CC[C@H]2[C@@H]3CCC4=CC(=O)CCC4=C3[C@H](c3ccc(N(C)C)cc3)C[C@]21C do in these assays?
Cruzain inh noDet: inactive; Cruzain inh Det: inactive

What do the screens show for `Cc1ccc(CN2C(=O)C3(SCC(=O)N3c3ccc(C)c(C)c3)c3ccccc32)cc1` (stereo not drawn)?
Cruzain inh noDet: inconclusive; Cruzain inh Det: inactive

Results for COc1ccc2nc(N/C(N)=N/C(=S)Nc3ccc(C)c(C)c3)nc(C)c2c1 ?
Cruzain inh noDet: 12.6µM; Cruzain inh Det: inactive

Results for CC(C)N(C(=O)COC(=O)CNC(=O)c1ccc(Br)cc1)c1ccccc1 ?
Cruzain inh noDet: 15.8µM; Cruzain inh Det: 15.8µM

How did Cc1c(/C=C2\SC(=O)N(CC(=O)Nc3ccc4c(c3)OCO4)C2=O)c2ccccc2n1C do in these assays?
Cruzain inh noDet: inconclusive; Cruzain inh Det: inactive

What do the screens show for `O=C(O)c1cc[c]([Hg][S]c2ncnc3nc[nH]c23)cc1`?
Cruzain inh noDet: inactive; Cruzain inh Det: inactive

How did CCc1ccc(OCC(=O)N/N=C/c2cc([N+](=O)[O-])ccc2N2CCCCCC2)cc1 do in these assays?
Cruzain inh noDet: inconclusive; Cruzain inh Det: inactive

How did O=C(CSc1nc(-c2cccs2)cc(C(F)(F)F)n1)NCc1ccco1 do in these assays?
Cruzain inh noDet: inactive; Cruzain inh Det: inactive

How did COc1cc([N+](=O)[O-])ccc1NC(=O)CSc1nc2ccccc2n1-c1ccccc1 do in these assays?
Cruzain inh noDet: 12.6µM; Cruzain inh Det: inactive

How did COC(=O)c1ccc(Cl)c(NC(=O)C2CCN(S(=O)(=O)Cc3ccccc3)CC2)c1 do in these assays?
Cruzain inh noDet: inactive; Cruzain inh Det: inactive

Results for O=C1NC(=S)S/C1=C\c1ccc(SCc2ccccc2)o1 ?
Cruzain inh noDet: inactive; Cruzain inh Det: inactive

What do the screens show for `Cc1cccc(NC(=O)c2ccc(-c3ccccc3)s2)c1`?
Cruzain inh noDet: inactive; Cruzain inh Det: inactive

What do the screens show for `COc1ccc(CCCc2nnc(SCC(=O)Nc3ccc(C)cc3)o2)cc1C`?
Cruzain inh noDet: inactive; Cruzain inh Det: inactive

What do the screens show for `CCc1ccccc1NC(=O)c1ccc2c(c1)N(Cc1cc(C)ccc1C)C(=O)c1ccccc1S2(=O)=O`?
Cruzain inh noDet: 16µM; Cruzain inh Det: inactive

Results for Cc1cccc(Cn2c(=O)n(CCCC(=O)NCc3ccccc3Cl)c(=O)c3ccccc32)c1 ?
Cruzain inh noDet: inactive; Cruzain inh Det: inactive

Results for COc1ccccc1-c1nnc(NC(=O)C(C)SC2=NCCS2)s1 (stereo not drawn) ?
Cruzain inh noDet: 15.8µM; Cruzain inh Det: inactive

What do the screens show for `COc1cccc(C(=O)c2sc(Nc3ccc(F)c(Cl)c3)nc2N)c1`?
Cruzain inh noDet: inactive; Cruzain inh Det: inactive

Results for CN1CCN(c2ncc3nc(-c4cc(F)cc(F)c4)c(=O)n(C)c3n2)CC1 ?
Cruzain inh noDet: inactive; Cruzain inh Det: inactive

What do the screens show for `COc1ccc(C2c3c(ccc4ccccc34)Oc3ncn4nc(-c5ccco5)nc4c32)cc1` (stereo not drawn)?
Cruzain inh noDet: inconclusive; Cruzain inh Det: inactive

How did O=C(CSc1nnc(-c2cccc(S(=O)(=O)N3CCCCC3)c2)o1)c1ccc[nH]1 do in these assays?
Cruzain inh noDet: 16µM; Cruzain inh Det: inactive

Results for CCc1ccc(NCc2cc3cc4c(cc3n(CC(=O)Nc3cccc(OC)c3)c2=O)OCO4)cc1 ?
Cruzain inh noDet: 25µM; Cruzain inh Det: inactive

Results for COC(=O)c1ccc(C(NC(=O)OCc2ccccc2)/C(=C/[C@@H](C)C(=O)NCc2cc(C)n(C)n2)c2cccnc2)cc1 (stereo partly drawn) ?
Cruzain inh noDet: inactive; Cruzain inh Det: inactive

Results for CCC(Sc1nnc(-c2ccc(F)cc2)c(-c2ccc(F)cc2)n1)C(=O)NC1CCCC1 (stereo not drawn) ?
Cruzain inh noDet: inactive; Cruzain inh Det: inactive

What do the screens show for `Cc1ccc(Cl)cc1NC(=O)/C(C#N)=C/c1c(C)n(Cc2ccccc2)c2ccccc12`?
Cruzain inh noDet: inactive; Cruzain inh Det: inactive

Results for O=C(NCc1ccc2[nH]c3c(c2c1)CCCC3)c1ccc(S(=O)(=O)N2CCCCC2)cc1 ?
Cruzain inh noDet: inconclusive; Cruzain inh Det: inactive
